This is an account of results in PubChem BioAssay AID602476 (National Center for Advancing Translational Sciences (NCATS), 2012).

Records with an inconclusive call do not appear. Entries that show only a call come without a potency. Calls of active or inactive are those of the source. The call rests on the fitted dose curve; in most records, active means well fitted activation curve with a large enough effect; inconclusive means small, poorly fitted or top-dose-only effect; inactive means flat fitted curve, though single readings scatter.

This experiment is described as follows: FLuc inhibitory activity for the follow-up compounds in a cell-based translational read-through assay. The note with it: GripTite 293 FLucUGA read-through, luminescence, 48 h; series mostly up to 38.3 µM. The text has this: NCGC Assay Overview: Firefly (Photinus pyralis) luciferase is one of the most commonly used transcriptional reporters. It is considered one of the more dynamically responsive reporters - that is, responsive to changes in reporter transcription - as it requires no post-translational modifications and is enzymatically active directly after protein synthesis (Wood, 1998). With no endogenous expression in mammalian cells and without the requirement of external excitation, it offers very little background signal, thus generally providing excellent signal to background for most assays. Previous profiling work to determine the prevalence of compounds that affect FLuc enzymatic activity (PubChem AID 411) identified that ~3% of the MLSMR library (then at ~72K) inhibited FLuc (Auld et al., 2008). […] Of the compounds identified in this profile that inhibited FLuc, 151 compounds were selected for further analysis, in an effort to better understand their mode of inhibiting FLuc. The assay described here was to determine the activity of the compounds in a cell-based firefly luciferase reporter gene assay originally designed to identify compounds that enchanced translational read-through of a FLuc cDNA that contained a premature stop codon (Auld et al., 2009; Auld et al., 2010). Compounds that enhance translational read-through or compounds that stabilize FLuc intracellularly are identified as active compounds in the assay.
NCGC Assay Protocol Summary: Reagents: Transient transfection of FlucUGA construct: TransFast Transfection Reagent (Promega #E2431); FLucUGA construct (refer to Auld et al., 2009) #GripTite 293 MSR Cell Line (Invitrogen #R795-07) #Complete growth media: DMEM (Invitrogen #11965), 10% HIFBS, 0.1mM MEM NEAA, 5mL/L pen-strep (of 5000U/mL stock), 600ug/mL Geneticin #Assay media: DMEM without phenol red (Invitrogen #21063), 5% charcoal-stripped HIFBS (Hyclone #SH30071.03), 0.1mM MEM NEAA In-house detection reagent: 300mM Tris-HCl, 300mM Trizma base, 300mM MgCl, 1% Triton-X100, 5mM DTT, 500uM Coenzyme A trilithium salt (Sigma #C3019),450uM ATP (Sigma #A7699), 1mM D-luciferin sodium salt monohydrate (Biosynth #L8240) Control compounds used were two known firefly luciferase inhibitors (3-(5-(3-chlorophenyl)-1,2,4-oxadiazol-3-yl)benzoic acid and 5-(2-fluorophenyl)-3-phenyl-1,2,4-oxadiazole), and DMSO. Assay Summary: Transient transfection of FlucUGA construct: Day 1: GripTite cells were plated in T175 flasks at a density of 1.75 x 10^7 cells/T175 flask in complete growth media without Geneticin and allowed to grow ON in a 37 degrees Celsius incubator. Day 2: Cells in T175 flask were transfected - with 10ug of DNA and 30uL Transfast in 12mL complete growth media without serum and without Geneticin for 4 hours at 37 degrees Celsius. After incubation, cells were trypsinized, spun down, and resuspended to a concentration of 3.3 x 10^5 cells/mL in assay media. 6uL of cells in assay buffer were dispensed at 2000cells/well (3.3 x 10^5 cells/mL) into Greiner solid-white TC-treated 1536-well plates using a Multidrop Combi (Thermo Fisher Scientific). Plates were incubated for one hour at 37 degree Celsius, 95% humidity, 5% CO2. These assay plates were then treated with 23nL of compound or DMSO using a Kalypsys pin tool, which allows for delivery of a 12-point titration of each compound to the assay plate, with a final compound concentration ranging from approximately ~38uM to 0.2nM. Assay plates were then incubated for 48 hours. After incubation, plates were washed three times with DPBS (7uL/well). After the third wash, 6uL of DPBS was added to each well. 3uL of 3X luciferase detection reagent was then added to each well using a flying reagent dispenser (FRD). After a 15 minute incubation to allow for cell lysis, luciferase activity was measured using a ViewLux CCD imager (PerkinElmer), with an average exposure time of 2-12 seconds.
On to `O=C(Cc1ccc(Cl)cc1)Nc1cccc(C(=O)Nc2ccccc2C(=O)O)c1`, for which the Potency result was “inactive”.

In the case of `Cc1cccc(NS(=O)(=O)c2cccc(C(=O)Nc3cccc(C(=O)O)c3)c2)c1`, the Potency result is “inactive”.

On to `O=C(Nc1ccccc1C(=O)O)c1cc(S(=O)(=O)Nc2ccccc2)ccc1Cl`, for which the Potency entry was “inactive”.

Regarding `CN=c1scc(-c2ccccc2F)n1/N=C/c1ccc[nH]1`, the Potency is 0.0504 µM (active).

Turning to `CCCOc1cccc(C(=O)Nc2ccc(-c3nc4ccccc4s3)c(Cl)c2)c1`, the Potency result was “inactive”.

With `CC(C)(C)C(=O)Nc1ccc(-c2nc3ccccc3s2)cc1`, the Potency was 0.0318 µM (active).

Consider `CN(C)S(=O)(=O)c1ccc(C(=O)Nc2cccc(C(=O)O)c2)cc1`, for which the Potency entry was “inactive”.

As to `COc1ccc(-c2nc3ccccc3s2)cc1NC(=O)c1ccc(F)cc1`, the Potency entry is “inactive”.

`O=C(O)c1ccc(NC(=O)c2ccccc2NC(=O)c2cccc(Br)c2)cc1`: the Potency entry is “inactive”.

`O=C(O)c1cccc(NC(=O)c2cccc(NC(=O)C3CCCO3)c2)c1` (stereo not given): the Potency entry was “inactive”.

In the case of `Nc1ccc(-c2nc3ccc(N)cc3s2)cc1`, the Potency is 15.9 µM (active).

In the case of `O=C(Nc1ccccc1C(=O)O)c1ccc(NC(=O)C2CCCO2)cc1` (stereo not given), the Potency entry is “inactive”.

For the molecule `COc1cc(OC)cc(C(=O)Nc2ccccc2-c2nc3ccccc3s2)c1`, the Potency entry was “inactive”.

Regarding `CCOc1c(Cl)cc(C(=O)Nc2ccccc2C(=O)O)cc1Cl`, the Potency entry was “inactive”.

In the case of `O=C(O)c1ccc(NC(=O)c2cccc(C(=O)Nc3ccc(C(=O)O)cc3)c2)cc1`, the Potency result was “inactive”.

Turning to `Nc1ccccc1C(=O)Nc1cccc(C(=O)O)c1`, the Potency was 28.3 µM (active).

Turning to `Cc1ccc(C(=O)O/N=C(\N)c2ccccn2)cc1`, the Potency is 3.56 µM (active).

Turning to `O=C(Cc1ccccc1)Nc1ccc(C(=O)Nc2ccccc2C(=O)O)cc1`, the Potency entry is “inactive”.

With `CCOc1ccc2nc(NC(=O)c3cc([N+](=O)[O-])ccc3N3CCOCC3)sc2c1`, the Potency entry was “inactive”.

Consider `Cc1ccc(C(=O)Nc2ccc(C(=O)O)cc2)cc1S(=O)(=O)NCc1ccccc1`, for which the Potency result is “inactive”.

Turning to `Cc1ccc(S(=O)(=O)N2CCN(C(=O)c3ccccc3-c3nc4ccccc4s3)CC2)c(C)c1`, the Potency result was “inactive”.

For `O=C(Nc1ccccc1C(=O)O)c1ccc(Cl)c(S(=O)(=O)N2CCOCC2)c1`, the Potency result was “inactive”.

As to `O=C(O)c1ccc(NC(=O)c2cccc(NC(=O)c3cccs3)c2)cc1`, the Potency result is “inactive”.

For `COc1ccc2nc(NC(=O)c3ccco3)sc2c1`, the Potency is 0.634 µM (active).

On to `Nc1ccc(-c2nc3cc(N)ccc3s2)cc1`, for which the Potency is 14.2 µM (active).

As for `Cc1ccc(S(=O)(=O)N2CCOCC2)cc1C(=O)Nc1ccccc1C(=O)O`, the Potency entry was “inactive”.

Take `COc1ccccc1C(=O)Nc1ccc(C(=O)O)cc1`: the Potency entry is “inactive”.

For `O=C(O)c1cccc(NC(=O)c2cccc(S(=O)(=O)Nc3cccc(F)c3)c2)c1`, the Potency entry was “inactive”.

`O=C(Nc1ccccc1C(=O)O)c1cc(S(=O)(=O)NCc2ccccc2)ccc1Cl`: the Potency result was “inactive”.

As to `COc1ccc2nc(NC(=O)c3ccccc3C(=O)O)sc2c1`, the Potency result was “inactive”.

Take `COc1ccc(C(=O)Nc2ccccc2C(=O)Nc2ccc(C(=O)O)cc2)cc1`: the Potency was 25.2 µM (active).

Consider `COc1ccc(C(=O)Nc2ccccc2-c2nc3ccccc3s2)c(OC)c1`, for which the Potency result is “inactive”.

With `O=C(Nc1ccccc1C(=O)O)c1cc(S(=O)(=O)Nc2cccc(F)c2)ccc1Cl`, the Potency entry was “inactive”.

Turning to `Cc1c(C)c2ccc(OCC(=O)Nc3ccccn3)c(C)c2oc1=O`, the Potency is 5.04 µM (active).

On to `COc1ccc2nc(NC(=O)c3cnccn3)sc2c1`, for which the Potency was 0.565 µM (active).

`COc1ccc2nc(NC(=O)c3ccc(S(=O)(=O)N4CCCC(C)C4)cc3)sc2c1` (stereo not given): the Potency entry was “inactive”.

As for `COc1cc(OC)cc(C(=O)Nc2ccc(-c3nc4ccccc4s3)c(C)c2)c1`, the Potency entry was “inactive”.

As to `COc1ccc(-c2cccc(C(=O)Nc3cccc(C(=O)O)c3)c2)cc1`, the Potency is 11.3 µM (active).

With `COc1cccc(-c2nc3ccccc3s2)c1`, the Potency was 1.26 µM (active).

As for `COc1ccc2nc(NC(=O)c3cccc(S(=O)(=O)N4CCOCC4)c3)sc2c1`, the Potency result was “inactive”.
